Consider three substances from the supplement of paper PMC8728848.

Shown is part of a subset that was picked to be rich in the strongest signals.

In the experiment the test system is Neu5Ac(a2-6)Gal(b1-3)GlcNAc(b1-3)[Gal(b1-4)GlcNAc(b1-6)]Gal(b1-4)Glc. The experiment can be described thus: glycan array binding signal (z-score within array); higher = stronger binding. The conditions noted are these: glycan notation: IUPAC condensed, linker removed. An outline of the steps:
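Glycan array data came from 3228 arrays in the Consortium for Functional Glycomics database, and only arrays with an available protein sequence were kept. Glycan names were put into IUPAC-condensed notation, and columns mapping to the same glycan were averaged. The binding signal is a within-array Z-score, averaged across arrays of one protein sequence run at different concentrations or buffers and across linkers. A negative Z-score can be read as non-binding.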
As for Epa22, the “glycan array binding signal (z-score)” value was -0.487.

Regarding Wza (Escherichia coli), P0A930, the “glycan array binding signal (z-score)” value was determined as 0.652.

As for “SpGH101 (Streptococcus pneumoniae), Q8DR60”, the “glycan array binding signal (z-score)” value was -0.168.
